Measurements reported in ChEMBL document CHEMBL1157539, “Thousands of chemical starting points for antimalarial lead identification” (Nature, 2010).

These molecules were tested on Plasmodium falciparum (assay: GSK_TCMDC: Inhibition of Plasmodium falciparum 3D7 in whole red blood cells, using parasite LDH activity as an index of growth. Test compounds present at 2uM).
Assay type: functional

Which Inhibition does the source give for CC(C)c1ccc(-c2noc(SCC(=O)N3CCCCC3C)n2)cc1 (stereo unspecified) here?
The Inhibition was 92%.

For Cc1cc(C(=O)Nc2ccc(-c3ccccc3)cc2)no1, which Inhibition is on record?
Its Inhibition is 90%.

With Cc1[nH]n(-c2cccc(C(F)(F)F)c2)c(=O)c1-c1ccc(Cl)cc1 as the molecule, how does the Inhibition read?
The Inhibition was 98%.

How did the Inhibition turn out when O=C(/C=C/c1ccc(Cl)c(Cl)c1)NCCCCCN1CCC(NC(=O)c2ccc(F)c(F)c2)CC1 was run?
The Inhibition was 99%.

What follows are molecules tested on Plasmodium falciparum (assay: GSK_TCMDC: Inhibition of Plasmodium falciparum Dd2 in whole red blood cells, using parasite LDH activity as an index of growth. Test compounds present at 2uM).
Assay type: functional

With CCCCCCN(CCCCCC)CCCCNc1c2ccc(Cl)cc2nc2ccc(OC)cc12.Cl as the molecule, how does the Inhibition read?
The Inhibition was 94%.

With O=C(NC1CCCC1)c1ccc(N2CCC(NCc3cc4cc(Cl)ccc4[nH]3)CC2)cc1 as the molecule, how does the Inhibition read?
Its Inhibition is 0%.

CCN(CC)CCN(Cc1ccc(-c2ccc(C(F)(F)F)cc2)cc1)C(=O)Cn1c(CCc2ccccc2F)nc(=O)c2ccccc21.O=C(O)C(O)C(O)C(=O)O was tested. Which Inhibition did it give?
The Inhibition was 54%.

Which Inhibition does the source give for O=C(Nc1ccc(Cl)cc1)c1ccc(CN2CCCN(Cc3ccccc3)CC2)cc1.O=C(O)C(F)(F)F here?
Its Inhibition is 2%.

For CCOc1c(OC)ccc2c1CCN(CCN1CCC(CNC(=O)c3ccc(-c4ccc(C#N)cc4)cc3)CC1)C2, which Inhibition is on record?
The Inhibition was 61%.

Which Inhibition does the source give for O=C(/C=C/c1ccc(Cl)c(Cl)c1)N1CCC(CN2CCC(Cc3c[nH]c4ccccc34)CC2)CC1 here?
The Inhibition was 13%.

Which Inhibition does the source give for CC(C)c1cccc(C(C)C)c1NC(=O)NNC(=O)c1ccc(CCN2CCC(c3nc(COCC(F)(F)F)c(-c4ccc(F)cc4)o3)CC2)cc1 here?
The Inhibition was 34%.

With CCC(C)OC(=O)C1=C(C)NC2=C(C(=O)CC(c3ccc(OC)c(OC)c3)C2)C1c1ccc(C)o1 (stereo unspecified) as the molecule, how does the Inhibition read?
Its Inhibition is 82%.

For O=C(/C=C/c1ccc(Cl)c(Cl)c1)NCCCCCN1CCC(NC(=O)NC2CCCC2)CC1, which Inhibition is on record?
The Inhibition was 31%.

Which Inhibition does the source give for CCn1ccc2c(N3CCCCS3(=O)=O)cc(C(=O)N[C@@H](Cc3ccccc3)[C@H](O)CNC3CCCCC3)cc21 here?
Its Inhibition is 98%.

Which Inhibition does the source give for Cc1cccc2nc(-c3ccc(-c4ccc(CNCCNC(=O)c5ccnn5C)cc4)cc3)[nH]c12.O=C(O)C(F)(F)F here?
The Inhibition was 98%.

Which Inhibition does the source give for CCOc1ccc(Br)cc1/C=C/C(=O)Nc1ccc(C2CCN(C)CC2)cc1 here?
The Inhibition was 71%.

Which Inhibition does the source give for Cc1nc2ccc(NC(=O)Nc3ccnc4ccc(C(F)(F)F)cc34)cc2o1 here?
The Inhibition was 24%.

How did the Inhibition turn out when COc1cc(Br)c(NC(=O)Nc2ccc(C(F)(F)F)c(O[C@@H]3CCN(C)C3)c2)cc1OC.Cl was run?
The Inhibition was 27%.

With NC1CCCN(Cc2ccc(-c3cccc(-c4nc5ccccc5[nH]4)c3)cc2)C1.O=C(O)C(F)(F)F (stereo unspecified) as the molecule, how does the Inhibition read?
The Inhibition was 26%.

Which Inhibition does the source give for CCc1cccc(-n2c(=O)c3cccnc3n2CC(=O)NC2CCCC2)c1 here?
The Inhibition was 13%.

How did the Inhibition turn out when O=C(Nc1ccc(-c2nc3ccccc3[nH]2)cc1)C1CCN(Cc2ccc(F)cc2)CC1 was run?
Its Inhibition is 91%.

CC1(C)N=C(NC(=O)c2ccc([N+](=O)[O-])cc2)N=C(N)N1OCc1ccc2ccccc2c1 was tested. Which Inhibition did it give?
The Inhibition was 78%.

For CC(C)(C)c1ccc(NC(=O)c2ccc(CN3CCCN(Cc4cccc(C#N)c4)CC3)cc2)cc1.O=C(O)C(F)(F)F, which Inhibition is on record?
The Inhibition was 12%.

How did the Inhibition turn out when O=C(Nc1ccccc1Cl)c1cc2ccccc2cc1O was run?
Its Inhibition is 72%.

Which Inhibition does the source give for c1ccc(COc2ccc(Cn3ccc(-c4ccc(-n5ccnc5)cc4)n3)cc2)cc1.c1ccc(COc2ccc(Cn3nccc3-c3ccc(-n4ccnc4)cc3)cc2)cc1 here?
Its Inhibition is 67%.

COc1ccc2nccc(N3CCC(SCCNCc4cc5c(cn4)OCCO5)C3)c2n1.Cl (stereo unspecified) was tested. Which Inhibition did it give?
Its Inhibition is 100%.

With N#Cc1ccc(-c2ccc(C(=O)NC3CCN(CCN4CCc5c(cccc5C(F)(F)F)C4)CC3)cc2)cc1 as the molecule, how does the Inhibition read?
Its Inhibition is 51%.

Which Inhibition does the source give for CC(C)CSc1cc(C(=O)Nc2cc(Cl)ccc2O)ccn1 here?
Its Inhibition is 34%.

O=C(/C=C/c1ccc(Cl)c(Cl)c1)NCCCCCCN1CCN(C(=O)Nc2cccc(Cl)c2)CC1 was tested. Which Inhibition did it give?
Its Inhibition is 2%.

For NC1CCN(c2nc(NCCCc3ccc(O)cc3)nc(NCc3ccccc3-c3ccccc3)n2)CC1.O=C(O)C(F)(F)F, which Inhibition is on record?
The Inhibition was 45%.

With CC(C)(C)C1CCc2onc(C(=O)Nc3cc(Cl)ccc3O)c2C1 (stereo unspecified) as the molecule, how does the Inhibition read?
Its Inhibition is 82%.

For CC1CN(c2cnn(C/C=C/c3ccc(NC(=O)c4ccc(Cl)cc4)cc3)c(=O)c2Cl)CC(C)N1.O=C(O)C(F)(F)F (stereo unspecified), which Inhibition is on record?
Its Inhibition is 82%.

With CS(=O)(=O)Nc1cccc(-c2cnc3[nH]cc(-c4ccc(CCC(=O)O)cc4)c3c2)c1 as the molecule, how does the Inhibition read?
The Inhibition was 78%.

For CNC(=O)NC1=NC(C)(C)N(OCc2ccc(Cl)c(Cl)c2)C(NC(=O)NC)=N1, which Inhibition is on record?
Its Inhibition is 0%.

How did the Inhibition turn out when Nc1ncc(-c2ccsc2)c2ccc(-c3cnc[nH]3)cc12 was run?
The Inhibition was 70%.

COc1c(C2CCN(CCCCNC(=O)c3ccc(-c4ccc(C#N)cc4)c(O)c3)CC2)ccc2c1CCCC2.Cl was tested. Which Inhibition did it give?
Its Inhibition is 78%.
